The values below come from PubChem BioAssay (EPA / NIEHS).

Experiment [1] concerns the target Androgen receptor (Homo sapiens) (UniProt P10275). Put plainly: ATG_AR_TRANS: Attagene TRANS-FACTORIAL HepG2 Assay for human Androgen Receptor (AR) (AID 2282973). To be noted: HepG2 Attagene TRANS-FACTORIAL AR reporter transcription. The essentials: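 Steps: transfect HepG2 with multiple GAL4-UAS reporter transcription units (TRANS format, exogenous NR-Gal4 protein); dose 24 h; isolate RNA, reverse-transcribe, PCR-amplify, FAM-label, HpaI-digest; resolve by capillary electrophoresis. Positive direction vs DMSO.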

The target in experiment [2] is human AMP-activated Protein Kinase, alpha 1 (AMPKa1), PRKAA1 (gene 5562) (UniProt Q13131). Put plainly: NVS_ENZ_hAMPKa1: NovaScreen (NVS) Enzymatic Assay for human AMP-activated Protein Kinase, alpha 1 (AMPKa1) (AID 2283130). The method in brief: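 Recombinant human AMPKα1 activity was measured cell-free by fluorescent substrate conversion with electrophoretic mobility-shift separation, 1 h after dosing. Duplicate single-point screening was at 25 uM; actives (≥30% inhibition) were retested in concentration-response up to 50 uM.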

The target in experiment [3] is human Aurora Kinase A - serine/threonine-protein Kinase 6 (AurA), AURKA (gene 6790) (UniProt O14965). Put plainly: NVS_ENZ_hAurA: NovaScreen (NVS) Enzymatic Assay for human Aurora Kinase A - serine/threonine-protein Kinase 6 (AurA) (AID 2283142). The method in brief:
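Cell-free enzymatic assay with human Aurora A, 1 hour after dosing. Fluorescent substrate turnover detected after electrophoretic mobility shift separation of substrate and product. Screened at 25 uM, actives retested in concentration-response up to 50 uM.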

In experiment [4] the target is human Epidermal Growth Factor Receptor (EGFR), EGFR (gene 1956) (UniProt P00533). Description: NVS_ENZ_hEGFR: NovaScreen (NVS) Enzymatic Assay for human Epidermal Growth Factor Receptor (EGFR) (AID 2283151). The essentials: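 Cell-free kinase assay, fluorescence plus electrophoretic mobility shift separating substrate and product, read 1 hour after dosing; loss of signal vs DMSO. Duplicate screen at 25 uM, then concentration-response to 50 uM.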

Experiment [5] has as its target human Fibroblast Growth Factor Receptor 1 (FGFR1), FGFR1 (gene 2260) (UniProt P11362). Put plainly: NVS_ENZ_hFGFR1: NovaScreen (NVS) Enzymatic Assay for human Fibroblast Growth Factor Receptor 1 (FGFR1) (AID 2283159).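 Also: hits lower the signal so potencies describe inhibitors of the kinase.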 The method in brief: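 Cell-free recombinant kinase with fluorescent substrate, product separated by electrophoretic mobility shift; read 1 hour after dosing, loss of signal relative to DMSO. Initial screen in duplicate at 25 uM, actives followed in concentration series.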

In experiment [6] the target is human IkappaB Kinase alpha (IKKa), CHUK (gene 1147) (UniProt O15111). Description: NVS_ENZ_hIKKa: NovaScreen (NVS) Enzymatic Assay for human IkappaB Kinase alpha (IKKa) (AID 2283167). The essentials:
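Cell-free recombinant human IKKa with fluorescent substrate, product separated by electrophoretic mobility shift; read 1 hour after dosing. Primary screen duplicate at 25 uM, actives then concentration-response up to 50 uM; loss of signal relative to DMSO.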

Experiment [7] addresses human p21 Activated Kinase 4 (PAK4), PAK4 (gene 10298) (UniProt O96013). Description: NVS_ENZ_hPAK4: NovaScreen (NVS) Enzymatic Assay for human p21 Activated Kinase 4 (PAK4) (AID 2283189). The method in brief: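 Cell-free recombinant human PAK4 activity assay; fluorescent substrate and product separated by electrophoretic mobility shift, read 1 h after dosing. Initially tested in duplicate at 25 uM, relative to DMSO baseline.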

Experiment [8] has as its target human Phosphatase and Tensin Homolog (PTEN), PTEN (gene 5728) (UniProt P60484). Description: NVS_ENZ_hPTEN: NovaScreen (NVS) Enzymatic Assay for human Phosphatase and Tensin Homolog (PTEN) (AID 2283203). The essentials:
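Cell-free recombinant human PTEN with fluorescent substrate; product separated by electrophoretic mobility shift and read by fluorescence 1 h after dosing. Primary screen in duplicate at 25 uM, actives followed in concentration series versus DMSO.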

Experiment [9] concerns the target human Protein Tyrosine Phosphatase Non-receptor Type 2 (PTPN2), PTPN2 (gene 5771) (UniProt P17706). Put plainly: NVS_ENZ_hPTPN2: NovaScreen (NVS) Enzymatic Assay for human Protein Tyrosine Phosphatase Non-receptor Type 2 (PTPN2) (AID 2283207). The essentials: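 Cell-free recombinant enzyme with fluorescent substrate, product separated by electrophoretic mobility shift; read 1 h after dosing. Primary screen single concentration (25 uM) in duplicate; actives followed in concentration series; loss of signal versus DMSO.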

For experiment [10], the target named is human Protein Tyrosine Phosphatase Receptor Type C (PTPRC), PTPRC (gene 5788) (UniProt P08575). Description: NVS_ENZ_hPTPRC: NovaScreen (NVS) Enzymatic Assay for human Protein Tyrosine Phosphatase Receptor Type C (PTPRC) (AID 2283212). The method in brief:
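Yeast-extracted human PTPRC used in a cell-free colorimetric enzyme activity read-out, 1 h after dosing. Primary screen in duplicate at 25 uM; actives rerun in concentration-response up to 50 uM, DMSO as baseline.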

The target of experiment [11] is human Raf-1 Proto-Oncogene, serine/threonine Kinase (RAF1), RAF1 (gene 5894) (UniProt P04049). Description: NVS_ENZ_hRAF1: NovaScreen (NVS) Enzymatic Assay for human Raf-1 Proto-Oncogene, serine/threonine Kinase (RAF1) (AID 2283216). The essentials:
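Cell-free recombinant kinase with specific fluorescent substrate, product separated by electrophoretic mobility shift; read 1 h after dosing. Primary screen at 25 uM in duplicate; hits then run in concentration-response up to 50 uM, fitted as loss of signal versus DMSO.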

Experiment [12] has as its target human Caspase 2 (CASP2), CASP2 (gene 835) (UniProt P42575). Description: NVS_ENZ_hCASP2: NovaScreen (NVS) Enzymatic Assay for human Caspase 2 (CASP2) (AID 2283135). The essentials:
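E. coli-expressed enzyme in a cell-free protease assay, fluorescence read 1 h after dosing. Compounds at 25 uM in duplicate, with concentration-response up to 50 uM for hits; loss of signal against DMSO baseline.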

The target of experiment [13] is human MET Proto-Oncogene, Receptor Tyrosine Kinase (MET), MET (gene 4233) (UniProt P08581). Put plainly: NVS_ENZ_hMet: NovaScreen (NVS) Enzymatic Assay for human MET Proto-Oncogene, Receptor Tyrosine Kinase (MET) (AID 2283180). The essentials:
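Cell-free MET kinase assay using recombinant protein and fluorescent substrate, with mobility-shift separation; read 1 h after dosing. Primary duplicate at 25 uM; actives in singleton concentration-response to 50 uM maximum. Signal loss versus DMSO.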

Experiment [14] relates to rat Monoamine Oxidase, MAO-A, Peripheral (MAOAP), gene 29253. Description: NVS_ENZ_rMAOAP: NovaScreen (NVS) Enzymatic Assay for rat Monoamine Oxidase, MAO-A, Peripheral (MAOAP) (AID 2283237). The method in brief:
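Rat liver mitochondrial membranes served as the MAO-A source, with enzyme activity measured by radiometric scintillation counting 1.17 hours after dosing. Loss of signal was fitted against DMSO; primary screen used 25 uM in duplicate, follow-up used concentration series.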

Experiment [15] deals with rat Monoamine Oxidase, MAO-B, Central (MAOBC), Maob (gene 25750) (UniProt P19643). Put plainly: NVS_ENZ_rMAOBC: NovaScreen (NVS) Enzymatic Assay for rat Monoamine Oxidase, MAO-B, Central (MAOBC) (AID 2283238). The essentials: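 Compounds were first tested in duplicate at 25 uM against MAO-B from rat brain tissue; those passing the inhibition threshold were retested in concentration series up to 50 uM. Radiodetection by scintillation counting at 1.17 h, analysed against DMSO baseline.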

In experiment [16] the target is rat Monoamine Oxidase, MAO-B, Peripheral (MAOBP), Maob (gene 25750) (UniProt P19643). Description: NVS_ENZ_rMAOBP: NovaScreen (NVS) Enzymatic Assay for rat Monoamine Oxidase, MAO-B, Peripheral (MAOBP) (AID 2283242).
The target in experiment [17] is human Acetylcholinesterase (AChE), ACHE (gene 43) (UniProt P22303). Put plainly: NVS_ENZ_hAChE: NovaScreen (NVS) Enzymatic Assay for human Acetylcholinesterase (AChE) (AID 2283129). The method in brief: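 Cell-free colorimetric enzyme-activity assay; compounds read 0.33 hour after dosing, loss of signal vs DMSO baseline. Primary screen in duplicate at 25 uM single concentration, with active compounds retested in concentration series.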

Experiment [18] deals with rat CYP1A2, Cyp1a2 (gene 24297) (UniProt P04799). Description: NVS_ADME_rCYP1A2: NovaScreen (NVS) CYP450-related Enzyme Activity (ADME) Assay for rat CYP1A2 (AID 2283115). The method in brief: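 Cell-free recombinant rat enzyme with fluorogenic substrate, read by fluorescence intensity 1 hour after dosing. Loss of signal versus acetonitrile negative control; primary screen at 10 uM in duplicate, actives followed in concentration series.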

Experiment [19] addresses PPP2CA (gene 5515) (UniProt P67775). Put plainly: NVS_ENZ_hPPP2CA: NovaScreen (NVS) Enzymatic Assay for human Protein Phosphatase 2 Aatalytic subunit Alpha (PPP2CA) (AID 2283199). The essentials:
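Recombinant human PPP2CA with fluorescent substrate; product separated from substrate by electrophoretic mobility shift, read 1.33 h after dosing. Duplicate single-point at 25 uM, then singleton concentration-response up to 50 uM; loss of signal versus DMSO.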

Experiment [20] concerns rat Monoamine Oxidase, MAO-A, Central (MAOAC), gene 29253. Description: NVS_ENZ_rMAOAC: NovaScreen (NVS) Enzymatic Assay for rat Monoamine Oxidase, MAO-A, Central (MAOAC) (AID 2283243).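 Also: potency refers to inhibition seen as signal drop below DMSO baseline.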 The method in brief: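 Rat brain tissue extract used as enzyme source in a cell-free radiometric assay, read by scintillation counting 1.5 hours after dosing. Loss of signal relative to DMSO baseline scored; primary screen at 25 uM in duplicate, actives followed up in concentration series.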

Experiment [21] has as its target rat Neurotensin Receptor (NTS), Ntsr1 (gene 366274) (UniProt P20789). Put plainly: NVS_GPCR_rNTS: NovaScreen (NVS) G Protein-Coupled Receptor Assay for rat Neurotensin Receptor (NTS) (AID 2283308). The essentials:
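Rat forebrain membranes; radioligand binding with competitive displacement, read by filter-based scintillation counting 1 h after dosing. Primary screen in duplicate at 25 uM; actives (e.g., 30% inhibition) rerun in concentration-response up to 50 uM, loss-of-signal versus DMSO.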

Experiment [22] concerns the target bovine Gamma-Aminobutyric Acid Type A Receptor BDZ, alpha 1 site (GABARa1), GABRA1 (gene 780973) (UniProt P08219). Description: NVS_LGIC_bGABARa1: NovaScreen (NVS) Ligand-Gated Ion Channel Assay for bovine Gamma-Aminobutyric Acid Type A Receptor BDZ, alpha 1 site (GABARa1) (AID 2283321). The essentials: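 Radioligand competition binding on bovine cortical membranes, 0.75 h, filter-based scintillation counting. Primary single concentration 25 uM in duplicate; actives rerun in concentration-response to 50 uM max. Loss of signal fitted versus DMSO.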

Structures are written as SMILES. Records with an inconclusive call do not appear. The source made the active and inactive calls. The calls were made as follows: active = hit-call score of the fitted dose curve at least 0.9, where 1 is the maximum; inconclusive = response in the unintended direction; inactive = score below 0.9.

The term AC50 denotes the concentration at which the activity in the assay is half-maximal.

Chain of human Protein Tyrosine Phosphatase Receptor Type C (PTPRC), PTPRC (gene 5788) (P08575 whole entry, looked up): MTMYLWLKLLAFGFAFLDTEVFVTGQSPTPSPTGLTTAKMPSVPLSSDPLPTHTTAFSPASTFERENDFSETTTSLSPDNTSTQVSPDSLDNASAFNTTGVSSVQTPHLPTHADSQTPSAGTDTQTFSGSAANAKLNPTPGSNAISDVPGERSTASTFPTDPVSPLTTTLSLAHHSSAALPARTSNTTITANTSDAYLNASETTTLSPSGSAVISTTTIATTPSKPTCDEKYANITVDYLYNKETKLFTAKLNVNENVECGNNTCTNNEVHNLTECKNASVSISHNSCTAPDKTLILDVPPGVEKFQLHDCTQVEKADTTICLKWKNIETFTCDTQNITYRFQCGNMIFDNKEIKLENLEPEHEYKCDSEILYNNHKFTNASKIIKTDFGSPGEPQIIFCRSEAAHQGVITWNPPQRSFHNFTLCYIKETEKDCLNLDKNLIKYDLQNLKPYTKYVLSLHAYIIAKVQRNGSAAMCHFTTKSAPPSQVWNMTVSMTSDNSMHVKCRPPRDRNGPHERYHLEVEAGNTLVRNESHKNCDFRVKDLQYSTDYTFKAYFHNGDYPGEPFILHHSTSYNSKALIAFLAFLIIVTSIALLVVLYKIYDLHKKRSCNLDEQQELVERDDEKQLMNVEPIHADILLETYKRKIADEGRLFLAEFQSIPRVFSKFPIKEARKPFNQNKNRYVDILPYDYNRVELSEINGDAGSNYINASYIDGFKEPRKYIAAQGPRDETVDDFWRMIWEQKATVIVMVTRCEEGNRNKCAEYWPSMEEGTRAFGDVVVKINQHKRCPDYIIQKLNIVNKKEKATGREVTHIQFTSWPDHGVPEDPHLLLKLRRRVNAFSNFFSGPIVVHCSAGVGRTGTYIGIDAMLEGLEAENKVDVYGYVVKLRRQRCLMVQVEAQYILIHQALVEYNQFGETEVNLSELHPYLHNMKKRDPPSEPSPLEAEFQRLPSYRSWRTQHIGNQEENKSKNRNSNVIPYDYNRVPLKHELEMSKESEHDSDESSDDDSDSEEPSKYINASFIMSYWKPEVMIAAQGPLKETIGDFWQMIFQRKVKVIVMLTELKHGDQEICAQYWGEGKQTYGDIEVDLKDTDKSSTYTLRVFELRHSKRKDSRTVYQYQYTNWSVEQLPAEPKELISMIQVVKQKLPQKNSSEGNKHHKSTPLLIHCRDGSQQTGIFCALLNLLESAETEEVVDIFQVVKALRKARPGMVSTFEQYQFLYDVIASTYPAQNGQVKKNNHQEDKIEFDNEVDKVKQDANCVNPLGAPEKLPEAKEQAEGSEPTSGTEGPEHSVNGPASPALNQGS
Chain of Androgen receptor (Homo sapiens) (P10275 whole entry, looked up, the tested form may be a part): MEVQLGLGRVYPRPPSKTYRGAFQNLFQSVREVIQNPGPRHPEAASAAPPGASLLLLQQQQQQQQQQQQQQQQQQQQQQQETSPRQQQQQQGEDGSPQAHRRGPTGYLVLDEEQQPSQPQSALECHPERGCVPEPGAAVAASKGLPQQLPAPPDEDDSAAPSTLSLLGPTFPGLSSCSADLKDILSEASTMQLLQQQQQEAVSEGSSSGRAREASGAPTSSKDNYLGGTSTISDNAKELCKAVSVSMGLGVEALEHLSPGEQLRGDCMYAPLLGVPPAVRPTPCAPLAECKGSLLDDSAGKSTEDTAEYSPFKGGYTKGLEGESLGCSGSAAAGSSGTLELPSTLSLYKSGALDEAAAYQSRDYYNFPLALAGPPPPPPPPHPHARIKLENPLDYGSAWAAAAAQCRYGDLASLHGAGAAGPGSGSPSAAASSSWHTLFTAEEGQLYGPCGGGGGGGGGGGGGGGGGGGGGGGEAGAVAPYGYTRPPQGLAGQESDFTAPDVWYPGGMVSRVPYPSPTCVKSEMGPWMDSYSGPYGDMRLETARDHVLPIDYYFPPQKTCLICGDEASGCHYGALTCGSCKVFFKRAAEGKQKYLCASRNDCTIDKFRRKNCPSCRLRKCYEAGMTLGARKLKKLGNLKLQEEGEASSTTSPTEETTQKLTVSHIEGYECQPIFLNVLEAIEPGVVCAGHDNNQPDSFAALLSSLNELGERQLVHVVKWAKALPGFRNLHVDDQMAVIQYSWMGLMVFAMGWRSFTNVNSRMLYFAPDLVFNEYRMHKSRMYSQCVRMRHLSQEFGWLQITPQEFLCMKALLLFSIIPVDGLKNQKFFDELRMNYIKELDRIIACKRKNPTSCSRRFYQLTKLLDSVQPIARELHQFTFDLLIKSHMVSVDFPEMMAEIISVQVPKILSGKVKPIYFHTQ
Chain of human AMP-activated Protein Kinase, alpha 1 (AMPKa1), PRKAA1 (gene 5562) (Q13131 whole entry, looked up): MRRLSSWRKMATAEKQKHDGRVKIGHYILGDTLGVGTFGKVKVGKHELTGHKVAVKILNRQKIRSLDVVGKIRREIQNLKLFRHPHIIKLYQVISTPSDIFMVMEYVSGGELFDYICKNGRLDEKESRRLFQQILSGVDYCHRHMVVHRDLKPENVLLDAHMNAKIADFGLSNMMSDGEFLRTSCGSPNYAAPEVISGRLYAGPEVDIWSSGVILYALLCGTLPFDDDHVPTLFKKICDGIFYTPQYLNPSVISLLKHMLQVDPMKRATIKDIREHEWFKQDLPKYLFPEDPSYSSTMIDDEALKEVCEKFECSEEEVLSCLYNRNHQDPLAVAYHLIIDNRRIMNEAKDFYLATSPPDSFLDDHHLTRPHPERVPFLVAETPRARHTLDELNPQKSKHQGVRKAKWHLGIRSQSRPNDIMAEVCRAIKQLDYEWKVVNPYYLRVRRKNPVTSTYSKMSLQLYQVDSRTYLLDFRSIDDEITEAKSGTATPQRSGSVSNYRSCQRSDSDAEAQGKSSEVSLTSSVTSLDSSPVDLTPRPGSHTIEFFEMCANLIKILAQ
Chain of human Fibroblast Growth Factor Receptor 1 (FGFR1), FGFR1 (gene 2260) (P11362 whole entry, looked up): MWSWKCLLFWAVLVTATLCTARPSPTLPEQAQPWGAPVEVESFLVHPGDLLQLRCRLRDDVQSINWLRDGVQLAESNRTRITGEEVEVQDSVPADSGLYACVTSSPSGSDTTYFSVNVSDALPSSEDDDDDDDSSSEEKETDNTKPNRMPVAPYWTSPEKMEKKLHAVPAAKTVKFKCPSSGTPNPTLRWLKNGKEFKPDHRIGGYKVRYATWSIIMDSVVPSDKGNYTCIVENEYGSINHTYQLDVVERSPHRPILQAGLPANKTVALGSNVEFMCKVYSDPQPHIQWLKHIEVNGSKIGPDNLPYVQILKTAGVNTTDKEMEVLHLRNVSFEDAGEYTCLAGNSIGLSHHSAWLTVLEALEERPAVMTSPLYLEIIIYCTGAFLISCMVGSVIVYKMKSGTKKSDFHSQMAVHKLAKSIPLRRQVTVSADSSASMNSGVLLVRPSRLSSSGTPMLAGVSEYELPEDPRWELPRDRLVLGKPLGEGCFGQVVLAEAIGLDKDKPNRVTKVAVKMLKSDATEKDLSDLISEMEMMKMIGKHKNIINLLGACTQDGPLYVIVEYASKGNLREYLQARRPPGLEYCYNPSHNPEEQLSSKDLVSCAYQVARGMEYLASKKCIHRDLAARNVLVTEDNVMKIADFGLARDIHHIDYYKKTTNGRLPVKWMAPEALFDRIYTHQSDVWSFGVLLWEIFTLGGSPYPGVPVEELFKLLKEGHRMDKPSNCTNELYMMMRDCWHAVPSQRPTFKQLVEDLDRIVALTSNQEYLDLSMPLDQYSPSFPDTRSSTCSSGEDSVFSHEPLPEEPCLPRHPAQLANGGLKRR
Chain of human Acetylcholinesterase (AChE), ACHE (gene 43) (P22303 whole entry, looked up): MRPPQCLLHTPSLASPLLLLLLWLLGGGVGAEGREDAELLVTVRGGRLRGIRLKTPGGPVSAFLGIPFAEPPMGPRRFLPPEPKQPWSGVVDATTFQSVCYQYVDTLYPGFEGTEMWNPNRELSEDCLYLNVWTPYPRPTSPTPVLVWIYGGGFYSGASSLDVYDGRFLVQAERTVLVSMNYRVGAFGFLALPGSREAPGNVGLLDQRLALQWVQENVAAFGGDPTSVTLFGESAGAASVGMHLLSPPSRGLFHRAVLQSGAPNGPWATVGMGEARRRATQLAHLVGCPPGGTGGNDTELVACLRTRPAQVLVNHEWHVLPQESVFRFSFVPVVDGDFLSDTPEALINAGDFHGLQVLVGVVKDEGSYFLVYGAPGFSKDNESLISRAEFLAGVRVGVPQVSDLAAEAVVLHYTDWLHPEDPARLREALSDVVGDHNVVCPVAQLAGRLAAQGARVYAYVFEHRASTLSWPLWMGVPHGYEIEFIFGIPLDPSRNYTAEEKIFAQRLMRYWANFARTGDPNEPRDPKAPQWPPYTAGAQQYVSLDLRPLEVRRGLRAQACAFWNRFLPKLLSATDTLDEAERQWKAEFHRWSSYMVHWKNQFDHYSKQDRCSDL
Chain of human Aurora Kinase A - serine/threonine-protein Kinase 6 (AurA), AURKA (gene 6790) (O14965 whole entry, looked up): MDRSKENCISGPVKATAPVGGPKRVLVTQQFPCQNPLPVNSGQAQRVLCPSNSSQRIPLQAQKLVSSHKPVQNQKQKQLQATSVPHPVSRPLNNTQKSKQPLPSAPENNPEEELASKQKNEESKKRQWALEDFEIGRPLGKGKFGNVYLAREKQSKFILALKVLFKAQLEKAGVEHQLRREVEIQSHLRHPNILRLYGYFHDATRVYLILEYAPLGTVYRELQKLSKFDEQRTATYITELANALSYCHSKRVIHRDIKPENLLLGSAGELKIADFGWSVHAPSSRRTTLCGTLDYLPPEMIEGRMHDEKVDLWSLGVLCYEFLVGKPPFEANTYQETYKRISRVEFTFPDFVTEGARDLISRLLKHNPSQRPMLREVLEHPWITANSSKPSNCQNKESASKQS
Chain of human Caspase 2 (CASP2), CASP2 (gene 835) (P42575 whole entry, looked up): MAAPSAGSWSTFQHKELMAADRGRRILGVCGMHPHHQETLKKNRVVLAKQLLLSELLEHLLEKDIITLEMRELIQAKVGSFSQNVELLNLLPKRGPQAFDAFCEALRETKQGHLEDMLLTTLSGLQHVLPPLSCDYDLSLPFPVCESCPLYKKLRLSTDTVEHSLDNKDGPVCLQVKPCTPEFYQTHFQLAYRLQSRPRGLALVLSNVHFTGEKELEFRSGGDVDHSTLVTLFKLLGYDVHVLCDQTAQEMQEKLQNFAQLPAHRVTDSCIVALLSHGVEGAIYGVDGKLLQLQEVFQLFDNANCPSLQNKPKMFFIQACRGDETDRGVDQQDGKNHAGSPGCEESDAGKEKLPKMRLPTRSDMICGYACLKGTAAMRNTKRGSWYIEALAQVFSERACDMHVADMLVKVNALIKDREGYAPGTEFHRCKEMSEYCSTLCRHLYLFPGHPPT

Consider `CCCCCCCCCCCCc1ccccc1S(=O)(=O)O`, for which the molecule was called inactive in [1]. Moreover, the AC50 in [2] is 11.3 µM (active); in experiment [3] it was 9.88 µM (active); in experiment [4], 12.6 µM (active); in experiment [5], 9.42 µM (active); in experiment [6], 31.7 µM (active); in [7], 18.1 µM (active). The AC50 in experiment [8] was 13.5 µM (active); in experiment [9], 19.9 µM (active); in experiment [10] it was 5.18 µM (active); in experiment [11], 26 µM (active).
As to `COc1cc(-c2nc(NC(=O)c3cc4cc(C)cc(C)c4n3CC(=O)O)sc2CCC2CCCCC2)c(OC)cc1Cl`, in experiment [1], the outcome was inactive. Further, the AC50 is 8.19 µM (active) in experiment [2], 7.75 µM (active) in experiment [12] and 11.4 µM (active) in experiment [10].
Consider `Fc1ccccc1[C@@H](F)COC1CCC(Nc2ncnc3[nH]ncc23)CC1` (some centres undefined), for which the outcome in [1], in experiment [13] and in experiment [14] was inactive. For the same molecule, the AC50 in experiment [15] is 18.6 µM (active); in experiment [16], 7.67 µM (active).
For the molecule `CCCCCCCCCCCCCCCCOS(=O)(=O)O`, the molecule was classed as inactive in experiment [1]. The AC50 is 16.8 µM (active) in [17], 1.41 µM (active) in [5] and 6.6 µM (active) in experiment [10].
On to `c1ccc2[nH]c(-c3cscn3)nc2c1`, for which the molecule was called inactive in [1], in [18], in experiment [19], in experiment [14], in experiment [20] and in experiment [21]. In experiment [22], the result was inactive. For the same molecule, the AC50 in [3] is 17 µM (active).
For `CCCN(C1CCN(C(=O)C2CCNCC2)CC1)[C@@H]1CCc2ccc(OC)cc2C1`, the result in experiment [1] was inactive. Moreover, the AC50 in experiment [17] was 35.2 µM (active).
